Consider 13 compounds from PubChem BioAssay (NCI).

This is part of a sample that, as a whole, favours compounds with a hit. Of some 79,000 tested, about 15% had one in any assay. Unmarked numbers belong to inactive results. The source made the active and inactive calls. No stated cut-off is given here; in the data, active means growth inhibition above about 70%; inactive means the rest.

Experiment [1] in a line: NCI Yeast Anticancer Drug Screen. Data for the rad50 strain (AID 155).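 Further: 0% = growth of vehicle-only cultures of the same strain.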 The following applies: S. cerevisiae rad50 strain growth inhibition, active compounds read high. In short, it runs like this: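 Compounds were tested on a yeast strain with an engineered DNA damage repair alteration; the reported value is growth inhibition normalised to vehicle treatment.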
A short description of experiment [2]: NCI Yeast Anticancer Drug Screen. Data for the mec2-1 strain (AID 157). To be noted: S. cerevisiae mec2-1 strain, active compounds read high. Summed up:
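Cells of the genetically defined mec2-1 yeast strain are incubated with test compound. Inhibition of growth is calculated against vehicle-treated controls.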

A short description of experiment [3]: NCI Yeast Anticancer Drug Screen. Data for the sgs1 mgt1 strain (AID 161).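 Further: 0% = growth of cultures given vehicle only.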 The following applies: S. cerevisiae sgs1 mgt1 strain, active compounds read high. In short, it runs like this:
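Test agents were incubated with a DNA-repair-mutant yeast strain. Growth was then read and compared against vehicle-treated controls.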

A short description of experiment [4]: NCI Yeast Anticancer Drug Screen. Data for the cln2 rad14 strain (AID 165).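 Further: 0% = growth equal to vehicle treated cultures.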 The following applies: S. cerevisiae cln2 rad14 strain, active compounds read high. In short, it runs like this: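 The screen exposed genetically defined yeast (cln2 rad14) to test compounds and scored growth inhibition relative to vehicle-treated controls.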
The nature of experiment [5]: NCI Yeast Anticancer Drug Screen. Data for the bub3 strain (AID 167). The following applies: S. cerevisiae bub3 mutant strain, active compounds read high. Summed up:
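Growth of a checkpoint-deficient yeast mutant is measured after compound exposure. Values represent inhibition relative to vehicle.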

Experiment [6] in a line: NCI Yeast Anticancer Drug Screen. Data for the mlh1 rad18 strain (AID 175). To be noted: S. cerevisiae mlh1 rad18 strain growth inhibition, active compounds read high. In short, it runs like this:
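Compound-treated yeast growth, normalised to vehicle controls. Strain bears defined DNA repair mutations.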

The mark [7] stands for this setting: at 5.0 µM (retest, dose inferred, filed as 0.5).
[8] abbreviates: at 50.0 µM (retest, dose inferred, filed as 5.0).

Take `COc1ccc(C(N)=O)cc1`: the growth inhibition in experiment [1] (setting [7]) is 14%; in experiment [1] (setting [8]), 2%; in experiment [2] (setting [7]) it was -3%; in experiment [2] (setting [8]), 0%; in experiment [3] (setting [7]), -5%; in experiment [3] (setting [8]), 3%. Besides, the growth inhibition in experiment [4] (setting [7]) was -3%; in experiment [4] (setting [8]), -11%; in experiment [5] (setting [7]), -6%; in experiment [5] (setting [8]) it was -5%; in experiment [6] (setting [7]), 16%; in experiment [6] (setting [8]) it was 24%.
For the compound `CCCCC(=O)c1ccc([N+](=O)[O-])o1`, the growth inhibition in experiment [1] (setting [7]) is 39%; in experiment [1] (setting [8]) it was 98% (active); in experiment [2] (setting [7]) it was 19%; in experiment [2] (setting [8]), 99% (active); in experiment [3] (setting [7]) it was 26%; in experiment [3] (setting [8]), 100% (active). For the same compound, the growth inhibition in experiment [4] (setting [7]) was 18%; in experiment [4] (setting [8]), 99% (active); in experiment [5] (setting [7]), 45%; in experiment [5] (setting [8]) it was 100% (active); in experiment [6] (setting [7]), 36%; in experiment [6] (setting [8]), 99% (active).
In the case of `COc1cccc(NC(=O)c2c(SC)c(C#N)c(=O)n(N)c2N)c1`, the growth inhibition in experiment [1] (setting [7]) is 4%; in experiment [1] (setting [8]) it was 99% (active); in experiment [2] (setting [7]), 10%; in experiment [2] (setting [8]) it was 99% (active); in experiment [3] (setting [7]) it was 7%; in experiment [3] (setting [8]), 99% (active). In addition, the growth inhibition in experiment [4] (setting [7]) is 7%; in experiment [4] (setting [8]) it was 98% (active); in experiment [5] (setting [7]), 7%; in experiment [5] (setting [8]) it was 99% (active); in experiment [6] (setting [7]), 8%; in experiment [6] (setting [8]), 99% (active).
Regarding `O=C(CBr)C(Br)C(Br)c1ccccc1` (stereo unspecified), the growth inhibition in experiment [1] (setting [7]) is 98% (active); in experiment [1] (setting [8]) it was 99% (active); in experiment [2] (setting [7]) it was 99% (active); in experiment [2] (setting [8]), 100% (active); in experiment [3] (setting [7]), 100% (active); in experiment [3] (setting [8]), 98% (active). The growth inhibition in experiment [4] (setting [7]) was 99% (active); in experiment [4] (setting [8]), 99% (active); in experiment [5] (setting [7]) it was 100% (active); in experiment [5] (setting [8]) it was 100% (active); in experiment [6] (setting [7]), 92% (active); in experiment [6] (setting [8]), 99% (active).
On to `O=C(/C=C/c1ccccc1)c1ccc(N=Cc2ccccc2)cc1`, for which the growth inhibition in experiment [1] (setting [7]) is -37%; in experiment [1] (setting [8]), 30%; in experiment [2] (setting [7]) it was 6%; in experiment [2] (setting [8]), 21%; in experiment [3] (setting [7]) it was 2%; in experiment [3] (setting [8]) it was 68%. For the same compound, the growth inhibition was 1% in experiment [4] (setting [7]); 6% in experiment [4] (setting [8]); 7% in experiment [5] (setting [7]); 54% in experiment [5] (setting [8]); 8% in experiment [6] (setting [7]); 38% in experiment [6] (setting [8]).
Regarding `O=C(O)c1ccc(-c2ccccc2)cc1`, the growth inhibition in experiment [1] (setting [7]) is 12%; in experiment [1] (setting [8]), 80% (active); in experiment [2] (setting [7]), 0%; in experiment [2] (setting [8]), 38%; in experiment [3] (setting [7]), 12%; in experiment [3] (setting [8]) it was 69%. In addition, the growth inhibition was -1% in experiment [4] (setting [7]); 39% in experiment [4] (setting [8]); -1% in experiment [5] (setting [7]); 42% in experiment [5] (setting [8]); -1% in experiment [6] (setting [7]); 47% in experiment [6] (setting [8]).
Consider `COc1ccc(/C(C#N)=C/c2cccc(N)c2)cc1`, for which the growth inhibition in experiment [1] (setting [7]) is 6%; in experiment [1] (setting [8]), 16%; in experiment [2] (setting [7]), 3%; in experiment [2] (setting [8]), 10%; in experiment [3] (setting [7]), 1%; in experiment [3] (setting [8]), 27%. Further, the growth inhibition was 2% in experiment [4] (setting [7]); 2% in experiment [4] (setting [8]); 13% in experiment [5] (setting [7]); 42% in experiment [5] (setting [8]); -30% in experiment [6] (setting [7]); 12% in experiment [6] (setting [8]).
As for `N#CC(c1ccccc1)C(c1ccccc1)c1ccccc1` (stereo unspecified), the growth inhibition is 13% in experiment [1] (setting [7]); 67% in experiment [1] (setting [8]); 9% in experiment [2] (setting [7]); 89% (active) in experiment [2] (setting [8]); 9% in experiment [3] (setting [7]); 92% (active) in experiment [3] (setting [8]). For the same compound, the growth inhibition is 20% in experiment [4] (setting [7]); 55% in experiment [4] (setting [8]); 13% in experiment [5] (setting [7]); 87% (active) in experiment [5] (setting [8]); -24% in experiment [6] (setting [7]); 80% (active) in experiment [6] (setting [8]).
Consider `O=[N+]([O-])c1ccc2nc3ccccc3[n+]([O-])c2c1`, for which the growth inhibition is 25% in experiment [1] (setting [7]); 99% (active) in experiment [1] (setting [8]); 19% in experiment [2] (setting [7]); 99% (active) in experiment [2] (setting [8]); 33% in experiment [3] (setting [7]); 100% (active) in experiment [3] (setting [8]). Also, the growth inhibition in experiment [4] (setting [7]) is -1%; in experiment [4] (setting [8]), 99% (active); in experiment [5] (setting [7]) it was 50%; in experiment [5] (setting [8]) it was 100% (active); in experiment [6] (setting [7]), 38%; in experiment [6] (setting [8]), 99% (active).
`CN(C)c1cc(N)c(Cc2c(N)cc(N(C)C)cc2Cl)c(Cl)c1`: the growth inhibition in experiment [1] (setting [7]) was 5%; in experiment [1] (setting [8]), 97% (active); in experiment [2] (setting [7]), -2%; in experiment [2] (setting [8]), 97% (active); in experiment [3] (setting [7]) it was -4%; in experiment [3] (setting [8]) it was 98% (active). For the same compound, the growth inhibition in experiment [4] (setting [7]) was 8%; in experiment [4] (setting [8]), 96% (active); in experiment [5] (setting [7]) it was 6%; in experiment [5] (setting [8]) it was 97% (active); in experiment [6] (setting [7]) it was 1%; in experiment [6] (setting [8]), 97% (active).
As to `O=[N+]([O-])/C=C/c1cccs1`, the growth inhibition in experiment [1] (setting [7]) was 95% (active); in experiment [1] (setting [8]), 98% (active); in experiment [2] (setting [7]), 33%; in experiment [2] (setting [8]), 99% (active); in experiment [3] (setting [7]), 69%; in experiment [3] (setting [8]), 100% (active). Also, the growth inhibition is 16% in experiment [4] (setting [7]); 99% (active) in experiment [4] (setting [8]); 48% in experiment [5] (setting [7]); 100% (active) in experiment [5] (setting [8]); 4% in experiment [6] (setting [7]); 98% (active) in experiment [6] (setting [8]).
On to `COc1ccc(N=CC2CCCCC2=O)c([N+](=O)[O-])c1` (stereo unspecified), for which the growth inhibition is 25% in experiment [1] (setting [7]); 69% in experiment [1] (setting [8]); 29% in experiment [2] (setting [7]); 42% in experiment [2] (setting [8]); -1% in experiment [3] (setting [7]); 12% in experiment [3] (setting [8]). For the same compound, the growth inhibition was 31% in experiment [4] (setting [7]); 56% in experiment [4] (setting [8]); 13% in experiment [5] (setting [7]); 86% (active) in experiment [5] (setting [8]); 53% in experiment [6] (setting [7]); 61% in experiment [6] (setting [8]).
As for `O=C1c2ccccc2-c2ccc(O)cc21`, the growth inhibition was 58% in experiment [1] (setting [7]); 95% (active) in experiment [1] (setting [8]); 17% in experiment [2] (setting [7]); 84% (active) in experiment [2] (setting [8]); 28% in experiment [3] (setting [7]); 93% (active) in experiment [3] (setting [8]). Besides, the growth inhibition in experiment [4] (setting [7]) is 10%; in experiment [4] (setting [8]) it was 69%; in experiment [5] (setting [7]), 10%; in experiment [5] (setting [8]) it was 87% (active); in experiment [6] (setting [7]) it was -11%; in experiment [6] (setting [8]) it was 90% (active).
